From PubChem BioAssay AID493170 (National Center for Advancing Translational Sciences (NCATS), 2011)
Records with an inconclusive call do not appear. A call without a number means that no potency is given here. Calls of active or inactive are those of the source. Calls come from the whole dose curve; as a rule, active = well fitted inhibition curve with a large enough effect; inconclusive = small, poorly fitted or top-dose-only effect, or effect the other way; inactive = flat fitted curve, though single readings scatter.

These molecules were tested against Ubiquitin carboxyl-terminal hydrolase 2 (Homo sapiens) (UniProt O75604) (assay: Ub-rhodamine 110 based assay for inhibitors Ubiquitin-specific Protease USP2a). Conditions: USP2a Ub-rhodamine110 cleavage, fluorescence; series mostly up to 38.3 µM.
Ubiquitin carboxyl-terminal hydrolase 2 (Homo sapiens), sequence (O75604 whole entry, looked up): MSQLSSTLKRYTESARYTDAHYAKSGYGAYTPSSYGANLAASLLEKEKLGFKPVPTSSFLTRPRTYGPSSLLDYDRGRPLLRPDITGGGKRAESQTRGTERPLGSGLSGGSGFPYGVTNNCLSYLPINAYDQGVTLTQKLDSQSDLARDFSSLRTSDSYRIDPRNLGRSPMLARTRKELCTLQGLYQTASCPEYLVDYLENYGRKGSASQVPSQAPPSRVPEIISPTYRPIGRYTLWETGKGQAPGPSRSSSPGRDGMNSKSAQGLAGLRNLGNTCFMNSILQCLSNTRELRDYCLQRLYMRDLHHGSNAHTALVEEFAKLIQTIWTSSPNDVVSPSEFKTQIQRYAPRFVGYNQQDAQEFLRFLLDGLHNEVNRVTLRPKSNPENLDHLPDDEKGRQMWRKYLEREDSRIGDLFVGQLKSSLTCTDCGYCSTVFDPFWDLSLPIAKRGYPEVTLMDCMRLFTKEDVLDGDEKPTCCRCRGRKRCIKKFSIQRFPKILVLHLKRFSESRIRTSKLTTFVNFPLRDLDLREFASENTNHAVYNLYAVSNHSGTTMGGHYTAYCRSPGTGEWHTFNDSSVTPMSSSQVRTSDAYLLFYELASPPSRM
How it was run: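 5 nM USP2a preincubated with compounds for 30 min at RT in 20 mM Tris-HCl pH 8.0, 2 mM CaCl2, 2 mM beta-mercaptoethanol, 0.05% CHAPS. Cleavage of 150 nM Ub-rhodamine 110 read kinetically (Ex 485/Em 531) for 7 min.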
Note: nearly all actives have a fitted effect of over 50% in size.
Potency is the fitted concentration of half-maximal effect.

Row | Compound | Potency
1 | C#CCOCCOCCOCCNc1nc(N2CCN(C(=O)CCCCCCCCCCNC(=O)[C@@H](CCC(=O)O)n3cc(CCCCCN)nn3)CC2)nc(N2CCN(C(=O)CCCCCCCCCCNC(=O)[C@H](CCCCN)n3cc(C[C@@H](C)CC)nn3)CC2)n1 | inactive
2 | O=C(NC1CCCCC1)C(c1ccco1)N(Cc1ccco1)C(=O)c1ccco1 (stereo not given) | inactive
3 | C#CCOCCOCCOCCNc1nc(N2CCN(C(=O)CCCCCCCCCCNC(=O)[C@H]([C@@H](C)CC)n3cc(CCCCCN)nn3)CC2)nc(N2CCN(C(=O)CCCCCCCCCCNC(=O)[C@H](CCCCN)n3cc(CCCC(=O)O)nn3)CC2)n1 | inactive
4 | Cc1ccc(S(=O)(=O)Nc2cc(C)c(O)c(S(=O)(=O)c3ccc(C)cc3)c2)cc1 | inactive
5 | Cc1ccc(C(=O)Oc2coc(CSc3nnc(NC(=O)c4cccs4)s3)cc2=O)cc1 | 11.2 µM (active)
6 | COc1ccc(C(=O)Nc2ccc(N3CCCC3)cc2)cc1OC | inactive
7 | O=C(CSc1nc2ccccc2[nH]1)Nc1ccc2c(c1)OCCO2 | inactive
8 | CSC1=NCCN1C(=O)Cc1ccc(F)cc1 | inactive
9 | COCc1cc(C)nc(SCC[N+](C)(C)CC(=O)Nc2cccc(C(F)(F)F)c2)c1C#N | inactive
10 | Cc1ccc2[nH]c(=O)c(COC(=O)c3ccccn3)cc2c1 | inactive
11 | O=C(Nc1cccc(Cl)c1)Nc1nnc(CC2=CCCCC2)s1 | inactive
12 | CCOc1ccc(C(=O)c2ccc(OCC)c(N)c2)cc1N | inactive
13 | O=c1[nH]c(=S)[nH]c2c1C(c1ccc(Br)cc1)c1c([nH]c(=S)[nH]c1=O)O2 | 11.2 µM (active)
14 | COC(=O)c1[nH]c2cc(OC)ccc2c1N | inactive
15 | C[C@H](CO)N1C[C@H](C)[C@@H](CN(C)S(=O)(=O)c2cccs2)Oc2c(NC(=O)Nc3ccc4c(c3)OCO4)cccc2C1=O | inactive
16 | N#C/C(=C\c1ccc(O)c(O)c1)C(=O)Nc1cccc2ncccc12 | 2.24 µM (active)
17 | CN(C)S(=O)(=O)c1ccc(C(=O)NCCN=C2NS(=O)(=O)c3ccccc32)cc1 | inactive
18 | FC(F)(F)C1=Nc2cccc3cccc(c23)N1 | inactive
19 | CN(c1ccccc1)S(=O)(=O)c1ccc(Cl)c(C(=O)NCCc2c[nH]c3ccccc23)c1 | inactive
20 | Cc1[nH]c2ccccc2c1C(c1ccccn1)c1c(C)[nH]c2ccccc12 | inactive

Row | Compound | Potency
21 | COC(=O)CSc1nnc(NC(=O)C2CC(=O)N(c3ccc(F)cc3)C2)s1 (stereo not given) | 11.2 µM (active)
22 | CCc1c(O)nc(SCC(=O)Nc2ccccc2OC)[nH]c1=O | inactive
23 | O=C(COC(=O)c1c2c(nc3ccccc13)/C(=C/c1ccco1)CC2)NC1CCCC1 | 3.55 µM (active)
24 | CN(CC(=O)Nc1cccc2ccccc12)C(=O)c1ccc(NC(=O)CC#N)cc1 | 11.2 µM (active)
25 | O=c1cc(CO)oc(CN2CCN(Cc3ccccc3)CC2)c1O | inactive
26 | CN(C)c1cccc(C(=O)NNC(=O)C23CC4CC(CC(C4)C2)C3)c1 | inactive
27 | O=C(NCc1ccccc1)C1CCC1 | inactive
28 | Cc1ccc(N2CCN(C(=O)CCc3nc4ccccc4[nH]3)CC2)c(C)c1 | inactive
29 | C#CCOCCOCCOCCNc1nc(N2CCN(C(=O)CCCCCCCCCCNC(=O)[C@@H](CCC(=O)O)n3cc(CCCCCN)nn3)CC2)nc(N2CCN(C(=O)CCCCCCCCCCNC(=O)[C@H]([C@@H](C)CC)n3cc(CCCCCN)nn3)CC2)n1 | inactive
30 | Cc1cccc(N=C2NC(=O)/C(=C/C=C/c3ccco3)S2)c1 | 10 µM (active)
31 | Cc1cc(NS(=O)(=O)c2ccc(Nc3nc(-c4ccc(C)c(C)c4)cs3)cc2)no1 | 10 µM (active)
32 | CCN(CC(=O)Nc1ccc(NC(C)=O)cc1)C(=O)c1ccc(N2CCC(C)CC2)c([N+](=O)[O-])c1 | inactive
33 | Cc1cc(C(=O)OCC(=O)c2cccc([N+](=O)[O-])c2)c2cccc(C)c2n1 | 10 µM (active)
34 | Cc1cc(C)n2cc(CSc3nnnn3-c3ccccc3C)nc2n1 | inactive
35 | CC(=O)Nc1ccc(NC(=O)C2CCCN(S(=O)(=O)c3ccc(Cl)cc3)C2)cc1 (stereo not given) | inactive
36 | COc1ccc(-c2nc3cc(NC(=O)Cc4ccc(OC)c(OC)c4)ccc3o2)cc1 | inactive
37 | O=C(CSCCO)Nc1cccc2ccccc12 | inactive
38 | C[C@](N)(Cc1ccc(O)c(O)c1)C(=O)O | inactive
39 | O=[N+]([O-])c1ccc(Sc2nnnn2-c2ccccc2)c(Cl)c1 | inactive
40 | Cc1cc(/C=C2\C(=N)N3N=C(c4ccco4)SC3=NC2=O)c(C)n1Cc1ccccc1 | 7.08 µM (active)
